INHIBITION data for 70 compounds are collected here from ChEMBL document CHEMBL4513216, “Probing the Open Global Health Chemical Diversity Library for Multistage-Active Starting Points for Next-Generation Antimalarials” (ACS Infect Dis, 2020).

Among all 69,000 compounds or so, about 8,600 (12%) showed an effect of 50% or more. The list comes from a sample in which strong results are over-represented; it also holds similar structures and randomly drawn compounds.

In this assay the test system is Plasmodium berghei. The experiment in a line: Screen against P. berghei liver stage (PbLuc), transformed with Luciferase, at 10uM. The conditions noted are these: tested at 10 uM. The format is functional, HepG2.
Turning to `Cn1cc(NC(=O)Nc2cccc3cccnc23)ccc1=O`, the INHIBITION is 37.9%.

Regarding `O=C(NCCN1CCC(c2cccs2)CC1)c1ccc(F)cc1Cl`, the INHIBITION was found to be 56.6%.

Regarding `CCc1nnc(CN(C)CC2CCCCC2)o1`, the INHIBITION is recorded as 61.1%.

`CN1CCC/C1=N\S(=O)(=O)c1ccc(NC(=O)c2cccs2)cc1`: the INHIBITION was found to be 23.4%.

As for `CS(=O)(=O)N1CC2(CCN(C3COC3)C2)Cc2ccccc21` (stereo not given), the INHIBITION is 55.7%.

Take `CN(C)C(=O)[C@@H]1C[C@H]2OCC[C@H]2N(CCOc2ccc(Cl)cc2)C1`: the INHIBITION is reported as -23.4%.

Regarding `c1cnnc(N2CCCC2CNc2cnc3ccccc3n2)c1` (stereo not given), the INHIBITION is 7.08%.

On to `COC[C@]1(O)CCN(Cc2cnc(N(C)C)nc2)CC1(C)C`, for which the INHIBITION is recorded as -28.9%.

In the case of `Cc1ccsc1CNC(=O)c1ccc(N2CCNC2=O)cc1`, the INHIBITION came out at 25.2%.

`O=C(Nc1cccnc1)C1CCCN(c2cc(-n3cccn3)ncn2)C1` (stereo not given): the INHIBITION came out at 50.2%.

In the case of `COCC(=O)NC(C)c1cccc(Br)c1` (stereo not given), the INHIBITION is -60.9%.

As to `COCC1CN(C(=O)Cc2ccccn2)Cc2c1cnn2CC1CC1` (stereo not given), the INHIBITION is listed as 15.9%.

Turning to `CN(C)S(=O)(=O)NC1CCCc2c1cnn2-c1ccc(C(C)(C)C)cc1` (stereo not given), the INHIBITION was 58.8%.

For `Cc1ccc(N2CCCC(c3[nH]ncc3Cc3ccccc3)C2)nn1` (stereo not given), the INHIBITION is 47.2%.

In the case of `c1ncn(CC2CCCN(Cc3nc(-c4ccoc4)no3)C2)n1` (stereo not given), the INHIBITION is listed as -34%.

Turning to `Cc1cc(-c2cnc(NC3CCCC3)nc2-c2ccco2)on1`, the INHIBITION stood at -18.9%.

Regarding `O=C(Cc1c(F)cccc1Cl)Nc1cc(N2CCCC2)ncn1`, the INHIBITION was -27.8%.

For the compound `Cc1cc(C(=O)NCCN2CCN(S(C)(=O)=O)CC2)no1`, the INHIBITION turned out to be 10.3%.

As to `CCN(CC)C(=O)c1nnsc1-c1ccccc1`, the INHIBITION is 7.25%.

Regarding `CC(=O)NC(C)C(=O)Nc1ccc(OCc2cccc(F)c2)cc1C` (stereo not given), the INHIBITION amounted to 26.5%.

As for `CC(C)C[C@H](N)COc1cccc(F)c1Oc1cccc(Cl)c1`, the INHIBITION worked out at 83.3%.

As to `CCOc1cc(CN(C)CCCC#N)ccc1OC(F)F`, the INHIBITION is recorded as 75.2%.

For `CCOCCC(=O)N1CCCN(c2ccccc2C)CC1`, the INHIBITION is listed as 15.2%.

On to `O=C(NCCN1CCCCCC1)c1coc(COc2ccc(F)cc2)n1`, for which the INHIBITION was 7.15%.

Take `CS(=O)(=O)N1CC2(CCCN(C3COC3)C2)Cc2ccccc21` (stereo not given): the INHIBITION amounted to 28.4%.

On to `CCC(O)CN1CCN(C(=O)c2cccc(CC#N)c2)CC1` (stereo not given), for which the INHIBITION is -12.2%.

Turning to `CSCC(=O)N1CCCN(c2ccncc2C)CC1`, the INHIBITION is listed as 49.2%.

As to `NCc1cccc(-c2cccnc2C(=O)NCCN2CCOCC2)c1`, the INHIBITION is reported as 25.8%.

Take `COCCNC(=O)c1ccc2c(=O)n3c(nc2c1)CCN(C)CC3`: the INHIBITION is on record as -48.5%.

`CCn1cc(CN2CCCN(C(=O)c3cccc(C#N)c3)CC2)cn1`: the INHIBITION turned out to be -73.1%.

As for `Cc1ccsc1C(=O)N1CC[C@@H](N(C)C)[C@@H]1Cc1cnn(C)c1`, the INHIBITION was found to be 36.9%.

As for `Cc1ccc(CN2CCc3onc(C(=O)NC(C)C)c3C2)o1`, the INHIBITION was 45.4%.

Turning to `O=C(O)c1ccnc(-c2ccnc(NCCc3nc4c(s3)CCC4)n2)c1`, the INHIBITION is 30.9%.

In the case of `CC(C1CCN(Cc2cnn(C)c2C2CC2)CC1)N(C)C` (stereo not given), the INHIBITION is 50.7%.

As for `Cc1cc(CN2C[C@H](OCC3CCOCC3)[C@H]3COC[C@H]32)oc1C`, the INHIBITION was determined as 44.4%.

Consider `Cn1cc(CN2CCCC3(CCCN3S(C)(=O)=O)C2)cn1` (stereo not given), for which the INHIBITION is -3.41%.

As to `CC(=O)Nc1cccc2c1ccn2CC(=O)NC(C)C`, the INHIBITION is reported as 22%.

In the case of `Cc1cnn(CCNCc2ccccc2OCc2ccncc2)c1`, the INHIBITION is -15.5%.

Regarding `Cn1cnc2c1C(COCC1CC1)CN(C(=O)c1cscn1)C2` (stereo not given), the INHIBITION is reported as 58.8%.

For the compound `CSc1ccc(C)c(C(=O)N2CCCC(n3cncn3)C2)c1` (stereo not given), the INHIBITION is reported as -10.1%.

Take `CC1CN(CC(=O)NCc2cccs2)CCN1c1nccs1` (stereo not given): the INHIBITION is recorded as 36.1%.

As to `O=C(CCC1CCN(Cc2ccncc2)CC1)Nc1ccccc1Cl`, the INHIBITION is on record as 70.1%.

Take `CCNC(=O)[C@@H]1C[C@H](N)CN1Cc1ccc(-c2cc[nH]n2)o1`: the INHIBITION is 61.9%.

Regarding `CC(C)CN1CCCn2nc(CNC(=O)CCN)cc2C1`, the INHIBITION is listed as 16.6%.

Regarding `CCCC(C#N)NC(=O)c1sccc1CC` (stereo not given), the INHIBITION is on record as 46.6%.

With `Cc1n[nH]c(C)c1CCNC(=O)C1CCCN(CC(N)=O)C1` (stereo not given), the INHIBITION is recorded as 74.4%.

Turning to `CC(C)c1ncncc1C(=O)NCCN1CCCC1`, the INHIBITION is reported as 29%.

With `CCCN(Cc1nc(-c2ccc(F)c(OC)c2)oc1C)CC1CCCO1` (stereo not given), the INHIBITION came to -12.1%.

Take `COc1ccccc1OC1CN(Cc2ccc(C(=O)O)cc2)C1`: the INHIBITION is on record as 14.3%.

For the compound `O=C(Cc1cccs1)NCc1ccnc(OC2CCOCC2)c1`, the INHIBITION is -32.8%.

With `CCn1cc(-c2cc(C(=O)N3CCOCC3)c3cc(Cl)ccc3n2)cn1`, the INHIBITION is given as 12.9%.

Turning to `CCN(CC)S(=O)(=O)c1cnccc1N1CCN(C(C)C)CC1`, the INHIBITION amounted to -26.8%.

Consider `Cc1ccsc1C(=O)N1CCCn2c(nc(CN(C)C)cc2=O)C1`, for which the INHIBITION was -10.3%.

Take `O=C(CC1[C@H]2CN(C(=O)Cc3ccccn3)C[C@@H]12)Nc1cccnc1` (stereo not given in full): the INHIBITION was 39.4%.

In the case of `CC(C)NC(=O)N1CCn2c(nnc2C2CCCN2)C1` (stereo not given), the INHIBITION amounted to 23.4%.

Turning to `CC(C)Cn1cnc(S(=O)(=O)NCCc2nnc3ccccn23)c1`, the INHIBITION was 12%.

In the case of `CNC(=O)[C@@H](c1ccccc1OC)N1CCC[C@H]1C(=O)NC(C)(C)C`, the INHIBITION turned out to be -22.4%.

As for `CC[C@@H](CO)NC(=O)c1coc(COc2ccc3sc(C)nc3c2)n1`, the INHIBITION was 41.5%.

Take `Cc1ncsc1C(=O)N(Cc1ccccc1)C1CC1`: the INHIBITION turned out to be 33.45%.

Turning to `COc1ccccc1CN1CCCCC1c1n[nH]cc1-c1cc(C)no1` (stereo not given), the INHIBITION is recorded as 24.8%.

Regarding `CCC1(CC)Cc2ccccc2-c2nc(NCCCO)[nH]c(=O)c21`, the INHIBITION worked out at 62.3%.

Regarding `CCN1CCN(C(=O)NC(C)c2noc(-c3ccccc3)n2)CC1` (stereo not given), the INHIBITION was found to be 51.1%.

As to `O=C(NCCn1nc(C2CCNC2)c2cccnc21)C1CCC1` (stereo not given), the INHIBITION is 13.5%.

In the case of `Fc1ccc(CN2CCOC[C@H](Oc3cccnc3)C2)cc1`, the INHIBITION is 38.1%.

For the compound `Cc1cc(NC(=O)N2CCN(C)CC2C)n(CCC#N)n1` (stereo not given), the INHIBITION worked out at 53.4%.

Take `Cn1nc(CNC(=O)C2CCC2)cc1C1CC1`: the INHIBITION came out at -34.5%.

Regarding `Cc1nc(CN2CCCC(NCc3ccc(C(N)=O)cc3)C2)no1` (stereo not given), the INHIBITION is given as 11.2%.

Turning to `CC(C)Cc1cc(NC(=O)c2cccnc2)n(C)n1`, the INHIBITION amounted to -10.6%.

Turning to `FC(F)Oc1ccc(CN2CCOC3(CCOCC3)C2)cc1Cl`, the INHIBITION is 38%.

In the case of `O=C1[C@H]2CN(c3cnccn3)C[C@H]2CN1CC1CC1`, the INHIBITION amounted to 51.2%.
